In PubChem BioAssay (NCATS):
Where “and” joins values, the source holds several entries; their conditions need not be identical. Equal entries are not always repeated. Results filed as inconclusive are left out. Entries that show only a call come without a potency. Values without a mark were called inactive. Calls of active or inactive are those of the source. Calls follow the shape of the dose curve; as a rule, active = well fitted curve in the direction sought with a large enough effect; inconclusive = small, poorly fitted or top-dose-only effect, or another doubt; inactive = no such curve, though single readings can be large; an effect the other way counts as inactive or inconclusive. Peptide text beside a SMILES is read from it. * marks the point of attachment. Hexanoyl = CCCCCC(=O)*

Legend:
[1] = target: Cellular tumor antigen p53 (Homo sapiens) (UniProt P04637); assay: Primary qHTS for small molecule compounds that upregulate eGFP-tagged delta133p53alpha (in N-terminal) cells. (AID 2060322); conditions: NCI-H358 eGFP-delta133p53alpha fluorescence, 24 h; activation: hits give high values; also: nearly all actives have a fitted effect of over 75% in size; also: potency is read from the fitted curve at half-maximal effect;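 as to activation: cells pre-induced with doxycycline then dosed without doxycycline; series mostly up to about 56 µM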
Summary of the method: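 NCI-H358 cells pre-induced 24 h with 10 ng/ml doxycycline for eGFP-delta133p53alpha, plated dox-free and exposed 24 h at 37C to titrated compounds. Fixed, Hoechst-stained; gated GFP peak intensity by laser scanning cytometry, normalized to DMSO (0%) and 57.5 uM 5-azacytidine (100%).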

[2] = target: Aldehyde dehydrogenase, mitochondrial (Homo sapiens) (UniProt P05091); assay: qHTS for Inhibitors of the Aldehyde Dehydrogenase Family (ALDH2) Primary screen (AID 2061308); also: nearly all actives have a fitted effect of over 55% in size
[3] = target: Retinaldehyde dehydrogenase 3 (Homo sapiens) (UniProt P47895); assay: qHTS for Inhibitors of the Aldehyde Dehydrogenase Family (ALDH1A3) Primary screen (AID 2061315)

Cellular tumor antigen p53 (Homo sapiens), sequence (P04637 whole entry, looked up): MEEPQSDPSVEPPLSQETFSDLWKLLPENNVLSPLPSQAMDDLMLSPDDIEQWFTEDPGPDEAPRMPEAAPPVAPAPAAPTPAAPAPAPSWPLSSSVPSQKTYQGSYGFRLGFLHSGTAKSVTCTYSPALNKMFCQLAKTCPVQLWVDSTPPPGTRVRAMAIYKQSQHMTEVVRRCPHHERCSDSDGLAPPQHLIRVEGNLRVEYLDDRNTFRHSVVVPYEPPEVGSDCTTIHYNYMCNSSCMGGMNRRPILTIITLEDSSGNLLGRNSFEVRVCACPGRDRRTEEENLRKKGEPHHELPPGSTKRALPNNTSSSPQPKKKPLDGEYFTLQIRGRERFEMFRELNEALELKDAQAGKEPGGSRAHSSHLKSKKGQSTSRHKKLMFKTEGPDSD

## COc1c(C(O)CC(C)C)ccc2c1C(=O)OCc1cc(C)cc(O)c1O2 (stereo not given)
[1]
  activation: -2.68%
[2]
  Potency: inactive
[3]
  Potency: inactive

## CCC(C)C(=O)O[C@H]1C[C@](C)(O)[C@]23OC(C)(C)[C@H](C[C@H](OC(=O)c4ccccc4)[C@]2(COC(C)=O)[C@H]1OC(=O)C(C)CC)[C@H]3OC(C)=O (stereo not given in full)
[1]
  activation: 11.5%
[2]
  Potency: inactive
[3]
  Potency: inactive

## CC1=C2C3OC(=O)C(C)C3(O)CCC2(C)CCC1O (stereo not given)
[1]
  activation: -10.7%
[2]
  Potency: inactive
[3]
  Potency: inactive

## CC1(C(=O)O)CCCC2(C)C3CCC4CC3(CCC12)CC4C(=O)O (stereo not given)
[1]
  activation: -3.05%
[2]
  Potency: inactive
[3]
  Potency: inactive

## C=CCC1=C[C@]2(OC)[C@H](C)[C@@H](c3ccc4c(c3)OCO4)O[C@]2(OC)CC1=O
[1]
  activation: 1.53%
[2]
  Potency: inactive
[3]
  Potency: inactive

## CCC(C)C(=O)OC1CC(C)C=C2C=CC(C)C(CCC(O)CC(O)CC(=O)O)C21 (stereo not given)
[1]
  activation: -1.53%
[2]
  Potency: inactive
[3]
  Potency: inactive

## O=C(NC1CCC1)c1ccc(C#Cc2cccc(F)c2)nc1
[1]
  activation: 21.4%
[2]
  Potency: inactive
[3]
  Potency: inactive

## CCC(CC)n1ccc2c(C(=O)NCc3c(C)cc(C)[nH]c3=O)cc(C#N)cc21
[1]
  activation: -3.35%
[2]
  Potency: inactive
[3]
  Potency: inactive

## CC1CCC2C(=CCC(O)C2(C)C)C1(C)Cc1c(O)cc(CO)c(C=O)c1O (stereo not given)
[1]
  activation: 9.92%
[2]
  Potency: inactive
[3]
  Potency: inactive

## COC(=O)C1=CO[C@@H](O[C@@H]2O[C@H](CO)[C@@H](O)[C@H](O)[C@H]2O)[C@H]2[C@@H]1[C@H](O)C[C@]2(C)O
[1]
  activation: 3.57%
[2]
  Potency: inactive
[3]
  Potency: inactive

## CC(=O)c1ccc(OCC(=O)N2CCCCC2)cc1
[1]
  activation: -3%
[2]
  Potency: inactive
[3]
  Potency: inactive

## Cc1csc(NC(=O)c2ccc(COc3cccc(Cl)c3)o2)n1
[1]
  activation: -9.67%
[2]
  Potency: inactive
[3]
  Potency: inactive

## C/C=C/C1OC2=C(C(=O)OC2(C)O)C(O)C1O (stereo not given)
[1]
  activation: 28.2%
[2]
  Potency: inactive
[3]
  Potency: inactive

## C[C@@H]1O[C@@H](O[C@H]2[C@H](OC(=O)[C@]34CCC(C)(C)C[C@H]3C3=CCC5[C@@]6(C)CC[C@H](O[C@@H]7O[C@H](C(=O)O)[C@@H](O)[C@H](O)[C@H]7O[C@@H]7O[C@H](CO)[C@H](O)[C@H](O)[C@H]7O)[C@@](C)(C=O)C6CC[C@@]5(C)[C@]3(C)C[C@H]4O)O[C@H](C)[C@H](O[C@@H]3O[C@H](C)[C@H](O)[C@H](O)[C@H]3O)[C@@H]2O)[C@H](O)[C@H](O)[C@H]1O[C@@H]1OC[C@@H](O)[C@H](O[C@@H]2O[C@H](CO)[C@@H](O)[C@H](O)[C@H]2O)[C@H]1O (stereo not given in full)
[1]
  activation: -6.87%
[2]
  activity change, negative = inhibition: -7.78% [at 11.2 µM]
[3]
  activity change, negative = inhibition: -11.5% [at 11.2 µM]

## COC(=O)[C@@]1(O)C=CC[C@@H]2[C@@]3(C)C[C@@H](c4ccoc4)OC(=O)[C@H]3CC[C@]21C
[1]
  activation: 7.14%
[2]
  Potency: inactive
[3]
  Potency: inactive

## COC(=O)/C=C/c1ccc(O[C@@H]2O[C@H](CO)[C@@H](O)[C@H](O)[C@H]2O)cc1
[1]
  activation: -8.04%
[2]
  Potency: inactive
[3]
  Potency: inactive

## COc1cc(C(C)=O)ccc1O[C@@H]1O[C@H](CO[C@@H]2O[C@@H](C)[C@H](O)[C@@H](O)[C@H]2O)[C@@H](O)[C@H](O)[C@H]1O
[1]
  activation: -13%
[2]
  Potency: inactive
[3]
  Potency: inactive

## Cc1ccc(Sc2cncc3sc(C(N)=O)cc23)cc1
[1]
  activation: -17.7%
[2]
  Potency: inactive
[3]
  Potency: inactive

## CC(C)=CCC[C@](C)(O)[C@H]1CC[C@]2(C)[C@@H]1[C@H](O)CC1[C@@]3(C)CC[C@H](O)C(C)(C)C3[C@@H](O[C@@H]3O[C@H](CO)[C@@H](O)[C@H](O)[C@H]3O[C@@H]3OC[C@@H](O)[C@H](O)[C@H]3O)C[C@]12C (stereo not given in full)
[1]
  activation: -16.8%
[2]
  Potency: inactive
[3]
  Potency: inactive

## COc1cc(/C=C/CO)ccc1O[C@@H]1O[C@H](CO)[C@@H](O)[C@H](O)[C@H]1O
[1]
  activation: -6.25%
[2]
  Potency: inactive
[3]
  Potency: inactive

## COC1CC/C=C(\C)C(=O)Nc2cc(O)cc(c2)CC(C)CC(OC)C(O)C(C)/C=C(\C)C1OC(N)=O (stereo not given)
[1]
  activation: 6.87%
[2]
  Potency: inactive
[3]
  Potency: inactive

## Oc1ccc2c(-c3c(-c4ccccn4)nn4c3CCC4)ccnc2c1
[1]
  Potency: 26.9 µM (active)
[2]
  Potency: inactive
[3]
  Potency: inactive

## COc1cc(/C=C/c2ccccc2)c(C(=O)O)c(O)c1CC=C(C)C
[1]
  activation: -9.82%
[2]
  Potency: inactive
[3]
  Potency: inactive

## Cc1cc(O)cc2c1O[C@](C)(CCC[C@H](C)CCC[C@H](C)CCCC(C)C)CC2
[1]
  activation: -16.4%
[2]
  Potency: inactive
[3]
  Potency: inactive

## CN1[C@@H]2CC[C@H]1CC(OC(=O)c1c[nH]c3ccccc13)C2 (stereo not given in full)
[1]
  activation: -6.21% and -7.16%
[2]
  Potency: inactive
[3]
  Potency: inactive

## CC(C)[C@H]1CC[C@@]2(O)COC(=O)[C@H]2[C@@H]1/C=C(\CO)C(=O)O
[1]
  activation: -2.29%
[2]
  Potency: inactive
[3]
  Potency: inactive

## CC1CC[C@]2(C(=O)O)CC[C@]3(C(=O)O)C(=CCC4[C@@]5(C)CC[C@H](OC6OC(C)C(O)C(OC7OC(CO)C(O)C(O)C7O)C6O)C(C)(C)C5CC[C@]43C)C2C1C (stereo not given in full)
[1]
  activation: -8.04%
[2]
  Potency: inactive
[3]
  Potency: inactive

## C/C=C(\C)C1C(C)=CC2CCC(OS(=O)(=O)O)C(C)C2C1/C=C/C=C/C(=O)O (stereo not given)
[1]
  activation: 0.893%
[2]
  Potency: inactive
[3]
  Potency: inactive

## CC1=CC(=O)C2(OC3OC(C)C(O)C(OC(=O)/C=C/c4ccccc4)C3O)C=COC(OC3OC(CO)C(O)C(O)C3O)C12 (stereo not given)
[1]
  activation: -13.7%
[2]
  Potency: inactive
[3]
  Potency: inactive

## CNC(C)C(=O)NC(C(=O)N1CCCC1C(=O)Nc1cccc2ncccc12)C(C)C (stereo not given)
[1]
  activation: -21%
[2]
  Potency: inactive
[3]
  Potency: inactive

## COc1c(O[C@@H]2O[C@H](CO)[C@@H](O)[C@H](O)[C@H]2O)c(CCC(=O)O)cc2ccoc12
[1]
  activation: -7.63%
[2]
  Potency: inactive
[3]
  Potency: inactive

## C=C(C=O)[C@]1(O)C[C@@]2(C)C(=CC1=O)C=C[C@H](OC(=O)/C=C/C=C/[C@H](C)CC)[C@@H]2C
[1]
  Potency: 4.65 µM (active)
[2]
  Potency: inactive
[3]
  Potency: inactive

## CC(C)(O)[C@@H]1CC[C@]2(CO)[C@@H](O)CC[C@](C)(O)[C@H]2[C@@H]1O[C@@H]1O[C@H](CO)[C@@H](O)[C@H](O)[C@H]1O
[1]
  activation: 1.53%
[2]
  Potency: inactive
[3]
  Potency: inactive

## Fc1ccccc1CNCc1ccc(-c2ccnc3[nH]ccc23)cc1
[1]
  activation: 7.14%
[2]
  Potency: inactive
[3]
  Potency: inactive

## CC1(C)CCC2(C(=O)OC3OCC(O)C(O)C3O)CCC3(C)C(=CCC4C5(C)CC(O)C(OC6OC(COC7OCC(O)C(O)C7O)C(O)C(O)C6O)C(C)(C)C5CCC43C)C2C1 (stereo not given)
[1]
  activation: 4.46%
[2]
  Potency: inactive
[3]
  Potency: inactive

## Cc1nc(C#Cc2ccnc(Cl)c2)c(C)n1-c1ccc(OC(F)(F)F)cc1
[1]
  activation: -7.16%
[2]
  Potency: inactive
[3]
  Potency: inactive

## CC1COC(Nc2ccc3ncnc(Nc4ccc(OCc5nccs5)c(Cl)c4)c3c2)=N1 (stereo not given)
[1]
  activation: 13.4%
[2]
  Potency: inactive
[3]
  Potency: inactive

## CC1=CC(=O)CC2C1(O)CCC(C)C21CC(c2ccoc2)OC1=O (stereo not given)
[1]
  activation: 6.87%
[2]
  Potency: inactive
[3]
  Potency: inactive

## C[C@@H]1O[C@@H](O[C@H]2[C@H](O)[C@@H](O)[C@H](OC3CCC4(C)C5CCC(C)(C(CO)OC6OC(CO)C(O)C(O)C6O)CC5=CCC4C3(C)C)O[C@@H]2CO)[C@H](O)[C@H](O)[C@H]1O (stereo not given in full)
[1]
  activation: -22.9%
[2]
  Potency: inactive
[3]
  Potency: inactive

## CC1(C)OC(=O)C=C[C@@]2(C)C1CC(=O)[C@]1(C)C2CC[C@@]2(C)[C@H](c3ccoc3)OC(=O)[C@H]3O[C@]321 (stereo not given in full)
[1]
  activation: -19.1%
[2]
  Potency: inactive
[3]
  Potency: inactive

## CCCN1CCC(c2cccc(S(C)(=O)=O)c2)CC1
[1]
  activation: -11.9%
[2]
  Potency: inactive
[3]
  Potency: inactive

## CC1(C)CCC[C@]2(C)C1CC=C(CO)[C@H]2CC/C(=C/CO)CO (stereo not given in full)
[1]
  activation: -15.3%
[2]
  Potency: inactive
[3]
  Potency: inactive

## COC1CC(=O)CCC(C)OC(=O)CC1O (stereo not given)
[1]
  activation: -6.87%
[2]
  Potency: inactive
[3]
  Potency: inactive

## C=C1CC[C@@H]2[C@@](C)(CO[C@@H]3O[C@H](CO)C(O)[C@H](O)C3O)[C@H](O)CC[C@@]2(C)[C@@H]1CC/C(C)=C/CO (stereo not given in full)
[1]
  activation: -5.36%
[2]
  Potency: inactive
[3]
  Potency: inactive

## CCCCCC(=O)N1CCC[C@H]1C(=O)N[C@@H](Cc1ccc(O)cc1)C(=O)OC (Hexanoyl-Pro-Tyr-OMe)
[1]
  activation: -3.57%
[2]
  Potency: inactive
[3]
  Potency: inactive
